What all share (assay): DAPPL (digital affinity profiling via proximity ligation, sequencing); 10 mM Tris-HCl pH 7.5, 50 mM NaCl, 1 mM DTT, 4% glycerol, room temperature, 30 min; GST-TFs on glutathione beads, 16-mer random dsDNA library, 0.1% formaldehyde crosslink after washing; high values mean tight binding
What all share (settings): protein: recombinant; tags: N-terminal GST; dsDNA, one strand shown

Assay [1] deals with T1, ERF (Homo sapiens, UniProt P50548 1-548).
T1 sequence: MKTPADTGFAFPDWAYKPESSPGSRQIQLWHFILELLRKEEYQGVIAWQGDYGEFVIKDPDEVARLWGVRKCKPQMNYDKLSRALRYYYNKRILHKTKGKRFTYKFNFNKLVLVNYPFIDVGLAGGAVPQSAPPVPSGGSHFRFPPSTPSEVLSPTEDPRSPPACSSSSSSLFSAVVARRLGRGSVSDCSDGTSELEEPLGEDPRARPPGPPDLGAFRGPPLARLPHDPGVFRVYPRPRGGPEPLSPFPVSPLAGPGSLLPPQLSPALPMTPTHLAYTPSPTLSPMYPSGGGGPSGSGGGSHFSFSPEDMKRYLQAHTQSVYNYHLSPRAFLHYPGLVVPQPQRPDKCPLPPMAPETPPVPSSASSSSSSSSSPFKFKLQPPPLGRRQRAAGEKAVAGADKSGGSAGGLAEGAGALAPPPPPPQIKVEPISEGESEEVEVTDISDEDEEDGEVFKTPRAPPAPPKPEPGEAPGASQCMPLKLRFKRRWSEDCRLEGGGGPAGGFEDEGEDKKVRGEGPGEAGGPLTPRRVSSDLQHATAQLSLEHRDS
The procedure, abridged:
(§1)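 A tag-only sample was pooled with DNA-barcoded human transcription factors that had been expressed in yeast as GST fusions and captured on glutathione beads. The pools were incubated for 30 min at room temperature with 200 nmole of a random double-stranded 16-mer DNA library in Tris/NaCl/DTT/glycerol buffer, then washed, crosslinked with 0.1% formaldehyde, proximity-ligated (BsaI/T4 ligase, 1 h, 37 °C), PCR-amplified and sequenced on an Illumina NextSeq500. Binding signal is each hexamer's read frequency for a factor divided by its frequency for the tag-only sample.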

Assay [2] has as its target T2, ETV3L (Homo sapiens, UniProt Q6ZN32 1-361).
T2 sequence: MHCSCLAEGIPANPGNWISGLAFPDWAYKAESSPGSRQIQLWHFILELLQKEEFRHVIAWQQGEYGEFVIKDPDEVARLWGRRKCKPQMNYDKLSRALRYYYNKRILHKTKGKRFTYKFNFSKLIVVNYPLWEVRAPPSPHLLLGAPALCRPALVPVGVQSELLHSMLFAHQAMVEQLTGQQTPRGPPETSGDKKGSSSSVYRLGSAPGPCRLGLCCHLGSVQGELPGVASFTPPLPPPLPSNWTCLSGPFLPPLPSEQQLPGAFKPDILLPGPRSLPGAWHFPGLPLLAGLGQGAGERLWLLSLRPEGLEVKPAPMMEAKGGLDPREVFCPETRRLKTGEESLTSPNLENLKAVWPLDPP
Summed up: as §1

Assay [3] concerns the target T3, ETS2 (Homo sapiens, UniProt P15036 1-469).
T3 sequence: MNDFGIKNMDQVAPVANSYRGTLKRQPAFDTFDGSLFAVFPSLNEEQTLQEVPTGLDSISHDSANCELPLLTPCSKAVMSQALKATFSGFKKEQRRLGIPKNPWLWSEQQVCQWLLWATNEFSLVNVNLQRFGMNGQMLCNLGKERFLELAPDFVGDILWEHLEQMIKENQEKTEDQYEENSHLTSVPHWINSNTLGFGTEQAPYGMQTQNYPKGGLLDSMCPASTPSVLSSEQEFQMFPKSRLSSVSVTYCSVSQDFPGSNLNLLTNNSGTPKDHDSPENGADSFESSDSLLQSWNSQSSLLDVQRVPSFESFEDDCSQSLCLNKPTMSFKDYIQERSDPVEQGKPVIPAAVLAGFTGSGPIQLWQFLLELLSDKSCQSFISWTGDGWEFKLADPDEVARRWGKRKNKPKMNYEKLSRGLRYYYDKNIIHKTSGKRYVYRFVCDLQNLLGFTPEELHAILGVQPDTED
The procedure, abridged:
as §1

Assay [4] deals with T4, SPDEF (Homo sapiens, UniProt O95238 1-335).
T4 sequence: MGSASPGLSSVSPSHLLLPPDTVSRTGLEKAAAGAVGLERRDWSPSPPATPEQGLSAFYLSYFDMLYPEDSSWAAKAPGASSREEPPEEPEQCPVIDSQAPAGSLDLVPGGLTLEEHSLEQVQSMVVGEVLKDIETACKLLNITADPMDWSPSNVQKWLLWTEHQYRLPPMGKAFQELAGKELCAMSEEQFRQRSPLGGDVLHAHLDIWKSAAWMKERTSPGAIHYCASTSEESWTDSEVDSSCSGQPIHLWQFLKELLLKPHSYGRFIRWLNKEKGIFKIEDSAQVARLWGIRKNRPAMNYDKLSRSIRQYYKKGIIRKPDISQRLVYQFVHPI
The procedure, abridged:
as §1

In assay [5] the target is T5, ETV7 (Homo sapiens, UniProt Q9Y603 1-341).
T5 sequence: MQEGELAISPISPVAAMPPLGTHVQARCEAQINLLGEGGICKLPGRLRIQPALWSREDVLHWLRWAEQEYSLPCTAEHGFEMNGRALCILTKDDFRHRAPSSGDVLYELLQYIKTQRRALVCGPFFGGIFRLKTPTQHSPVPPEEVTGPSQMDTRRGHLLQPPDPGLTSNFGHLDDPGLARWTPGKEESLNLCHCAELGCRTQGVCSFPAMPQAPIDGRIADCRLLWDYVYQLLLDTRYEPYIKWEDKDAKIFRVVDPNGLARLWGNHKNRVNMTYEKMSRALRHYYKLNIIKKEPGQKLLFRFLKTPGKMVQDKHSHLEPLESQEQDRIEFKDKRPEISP
Summed up: as §1

Assay [6] addresses T6, ELF5 (Homo sapiens, UniProt Q9UKW6-2 1-255).
T6 sequence: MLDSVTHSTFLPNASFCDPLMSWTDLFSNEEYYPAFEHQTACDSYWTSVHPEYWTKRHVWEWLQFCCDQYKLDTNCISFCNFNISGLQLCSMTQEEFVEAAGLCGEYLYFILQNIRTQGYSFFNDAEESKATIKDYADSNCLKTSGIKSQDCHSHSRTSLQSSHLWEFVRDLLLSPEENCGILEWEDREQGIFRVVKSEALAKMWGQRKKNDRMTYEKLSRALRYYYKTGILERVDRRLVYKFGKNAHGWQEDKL
The procedure, abridged: as §1

In assay [7] the target is T7, ETV3 (Homo sapiens, UniProt P41162-2 1-143).
T7 sequence: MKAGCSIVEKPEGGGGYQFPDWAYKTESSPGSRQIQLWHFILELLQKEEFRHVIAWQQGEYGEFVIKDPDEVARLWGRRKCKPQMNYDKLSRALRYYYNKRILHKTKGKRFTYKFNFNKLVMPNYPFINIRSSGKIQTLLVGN
The procedure, abridged: as §1

Assay [8] deals with ETV6 (Homo sapiens, UniProt P41212 1-452). Summed up:
as §1

Drawing on paper PMC7862700, “An all-to-all approach to the identification of sequence-specific readers for epigenetic DNA modifications on cytosine”, this text covers binding signal for 7 sequences.

ETV6, sequence (P41212 whole entry): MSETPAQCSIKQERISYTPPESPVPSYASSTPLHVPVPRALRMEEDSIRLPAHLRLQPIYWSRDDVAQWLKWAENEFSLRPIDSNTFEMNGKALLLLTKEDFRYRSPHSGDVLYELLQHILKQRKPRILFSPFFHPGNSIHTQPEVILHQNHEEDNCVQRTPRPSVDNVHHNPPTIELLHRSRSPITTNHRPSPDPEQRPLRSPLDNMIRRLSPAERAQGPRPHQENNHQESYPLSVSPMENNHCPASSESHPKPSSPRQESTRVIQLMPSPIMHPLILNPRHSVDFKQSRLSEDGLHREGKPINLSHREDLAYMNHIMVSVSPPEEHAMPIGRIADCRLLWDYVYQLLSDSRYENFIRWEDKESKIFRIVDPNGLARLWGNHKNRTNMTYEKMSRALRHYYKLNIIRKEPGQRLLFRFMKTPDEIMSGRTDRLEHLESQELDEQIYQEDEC

For GTCCTT, the binding signal in assay [1] is 1.14 fold enrichment (6-mer frequency, TF over GST control); in assay [2], 1.29 fold enrichment (6-mer frequency, TF over GST control); in assay [3], 1.28 fold enrichment (6-mer frequency, TF over GST control); in assay [4] it was 1.29 fold enrichment (6-mer frequency, TF over GST control); in assay [5], 1.11 fold enrichment (6-mer frequency, TF over GST control); in assay [6], 1.43 fold enrichment (6-mer frequency, TF over GST control). Also, the binding signal in assay [7] is 1.18 fold enrichment (6-mer frequency, TF over GST control); in assay [8], 1.26 fold enrichment (6-mer frequency, TF over GST control).

With CCGGAC, the binding signal was 1.4 fold enrichment (6-mer frequency, TF over GST control) in assay [1]; 1.48 fold enrichment (6-mer frequency, TF over GST control) in assay [2]; 1.52 fold enrichment (6-mer frequency, TF over GST control) in assay [3]; 2.1 fold enrichment (6-mer frequency, TF over GST control) in assay [4]; 1.39 fold enrichment (6-mer frequency, TF over GST control) in assay [5]; 1.77 fold enrichment (6-mer frequency, TF over GST control) in assay [6]. Moreover, the binding signal in assay [7] is 1.6 fold enrichment (6-mer frequency, TF over GST control); in assay [8], 1.41 fold enrichment (6-mer frequency, TF over GST control).

As for TCAAAG, the binding signal was 1.08 fold enrichment (6-mer frequency, TF over GST control) in assay [1]; 1.12 fold enrichment (6-mer frequency, TF over GST control) in assay [2]; 1.12 fold enrichment (6-mer frequency, TF over GST control) in assay [3]; 1.01 fold enrichment (6-mer frequency, TF over GST control) in assay [4]; 1.1 fold enrichment (6-mer frequency, TF over GST control) in assay [5]; 1.04 fold enrichment (6-mer frequency, TF over GST control) in assay [6]. Further, the binding signal in assay [7] is 1.07 fold enrichment (6-mer frequency, TF over GST control); in assay [8], 1.09 fold enrichment (6-mer frequency, TF over GST control).

Turning to ACCACT, the binding signal in assay [1] was 1.22 fold enrichment (6-mer frequency, TF over GST control); in assay [2], 1.36 fold enrichment (6-mer frequency, TF over GST control); in assay [3], 1.29 fold enrichment (6-mer frequency, TF over GST control); in assay [4], 1.25 fold enrichment (6-mer frequency, TF over GST control); in assay [5], 1.24 fold enrichment (6-mer frequency, TF over GST control); in assay [6], 1.25 fold enrichment (6-mer frequency, TF over GST control). In addition, the binding signal in assay [7] was 1.24 fold enrichment (6-mer frequency, TF over GST control); in assay [8], 1.28 fold enrichment (6-mer frequency, TF over GST control).

Turning to CATGGT, the binding signal in assay [1] was 1.24 fold enrichment (6-mer frequency, TF over GST control); in assay [2] it was 1.27 fold enrichment (6-mer frequency, TF over GST control); in assay [3], 1.25 fold enrichment (6-mer frequency, TF over GST control); in assay [4] it was 1.13 fold enrichment (6-mer frequency, TF over GST control); in assay [5], 1.16 fold enrichment (6-mer frequency, TF over GST control); in assay [6] it was 1.16 fold enrichment (6-mer frequency, TF over GST control). The binding signal in assay [7] is 1.25 fold enrichment (6-mer frequency, TF over GST control); in assay [8], 1.2 fold enrichment (6-mer frequency, TF over GST control).

TTCATA: the binding signal is 1.19 fold enrichment (6-mer frequency, TF over GST control) in assay [1]; 1.23 fold enrichment (6-mer frequency, TF over GST control) in assay [2]; 1.15 fold enrichment (6-mer frequency, TF over GST control) in assay [3]; 1.1 fold enrichment (6-mer frequency, TF over GST control) in assay [4]; 1.12 fold enrichment (6-mer frequency, TF over GST control) in assay [5]; 1.15 fold enrichment (6-mer frequency, TF over GST control) in assay [6]. Also, the binding signal was 1.16 fold enrichment (6-mer frequency, TF over GST control) in assay [7] and 1.14 fold enrichment (6-mer frequency, TF over GST control) in assay [8].

CACACA: the binding signal was 1.16 fold enrichment (6-mer frequency, TF over GST control) in assay [1]; 1.22 fold enrichment (6-mer frequency, TF over GST control) in assay [2]; 1.14 fold enrichment (6-mer frequency, TF over GST control) in assay [3]; 1.07 fold enrichment (6-mer frequency, TF over GST control) in assay [4]; 1.1 fold enrichment (6-mer frequency, TF over GST control) in assay [5]; 1.06 fold enrichment (6-mer frequency, TF over GST control) in assay [6]. The binding signal in assay [7] was 1.1 fold enrichment (6-mer frequency, TF over GST control); in assay [8], 1.18 fold enrichment (6-mer frequency, TF over GST control).
